Screening results: PubChem BioAssay, National Center for Advancing Translational Sciences (NCATS)
In the library only some 11% were active in any assay of this set; here they are far more common.
IMPase cell inh: qHTS Assay for Identifying the Cell-Membrane Permeable IMPase Inhibitors; Inositol monophosphatase 1 (Rattus norvegicus), P97697; CHO-M1 cells, IP1 accumulation, HTRF TR-FRET ratio; inhibition (IP1 accumulation), % at 46.1 µM; 120,000 tested, under 10 active; active = well fitted curve in the direction sought with a large enough effect in the signal ratio, not every such curve was filed as active; inconclusive = small, poorly fitted or top-dose-only effect, or a change in a side signal; inactive = no such curve, though single readings can be large or run the other way; the % refers to the signal ratio;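 note: cells stimulated with carbachol in lithium chloride buffer; plate controls were DMSO basal wells for no effect and reference inhibitor wells for full effect; higher means more IMPase inhibition seen as more IP1 and lower FRET ratio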
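Carbachol-driven Gq signalling in CHO-M1 cells (2000/well) generates IP1. Compounds that block IMPase raise IP1 and so reduce the FRET signal from Eu-anti-IP1 and d2-IP1 after a 10 min room-temperature lysis.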
IMPase Li cell: qHTS Assay for Identifying the Cell-Membrane Permeable IMPase Inhibitors: Potentiation with Lithium; CHO-M1 cells, IP1 TR-FRET (IP-One), carbachol + lithium; Potency, µM (top dose mostly 59.4 µM), for inactives: at the top dose activity, negative = IMPase inhibition, most hits filed as inhibitors; actives 0.35% (n = 210,000); AID 1457, 2008;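 note: IP1 builds up when IMPase is blocked and the TR-FRET signal falls; potency is the fitted concentration of half-maximal effect; plate controls were basal vehicle for no effect and high inhibitor control for full effect; nearly all actives have a fitted effect of over 50% in size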
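CHO-M1, 2000 cells/well, 16–30 h culture; cpd + low Li+, 30 min 37C; lysis with d2-IP1/Eu-anti-IP1 Ab, 10 min RT; TR-FRET 665/620 ratio and 620 channel; AC50 via Hill.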
PNC inhibitor: High Content Assay for Compounds that inhibit the Assembly of the Perinucleolar Compartment; activity change (PNC), negative = inhibition, % at 10 µM; actives 3.1% (n = 140,000); PC3M PTB-GFP, PNC prevalence imaging, 16 h; stronger effect = lower value;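 active = readout at or below -70, meaning at least 70% loss of cells showing the perinucleolar compartment, a nuclear body marking cancer cells; inconclusive = readout between -30 and a set limit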;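 note: plate controls were DMSO wells for no effect and camptothecin positive control wells for full effect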
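PC3M cells stably expressing PTB-GFP, 750–1000 cells/well, treated 16 h at 37 °C with compound (23 nl of library stock), in duplicate. After paraformaldehyde fixation and Hoechst stain, imaged at 20x; PNC prevalence scored by image analysis.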
HPGD inh: qHTS Assay for Inhibitors of HPGD (15-Hydroxyprostaglandin Dehydrogenase). purified HPGD, NADH fluorescence kinetic, PGE2 substrate. Potency, µM, for the others: top-dose activity change, negative = inhibition, usual class: inhibitors. actives 4.3% (n = 150,000); active = well fitted inhibition curve with a large enough effect, not every such curve was filed as active; inconclusive = small, poorly fitted or top-dose-only effect, or another doubt; inactive = no such curve, though single readings can be large or run the other way; note: potency is the fitted concentration of half-maximal effect
Target sequence (P15428 whole entry, looked up): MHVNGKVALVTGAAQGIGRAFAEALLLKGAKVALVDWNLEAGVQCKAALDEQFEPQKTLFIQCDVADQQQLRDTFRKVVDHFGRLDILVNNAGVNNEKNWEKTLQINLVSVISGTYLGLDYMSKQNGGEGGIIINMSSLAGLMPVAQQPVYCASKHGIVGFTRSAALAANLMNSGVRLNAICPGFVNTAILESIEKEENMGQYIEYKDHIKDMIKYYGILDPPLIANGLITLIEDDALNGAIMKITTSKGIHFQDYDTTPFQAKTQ
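20 nM HPGD preincubated 15 min at room temperature with compound in 50 mM Tris-HCl pH 8, 0.01% Tween 20. Started with 1 mM NAD+ and 30 uM prostaglandin E2; NADH fluorescence (360/450 nm) read 5 times over 30-s intervals, last minus first.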
12-hLO inh: qHTS Assay for Inhibitors of 12-hLO (12-human lipoxygenase) | Polyunsaturated fatty acid lipoxygenase ALOX12 (Homo sapiens), P18054 | actives 0.12% (n = 150,000) | purified 12-hLO, xylenol orange hydroperoxide absorbance | Potency, µM (titrated, usually from 57.1 µM), inactives show top-dose activity change, negative = inhibition, most hits filed as inhibitors | AID 1452, 2008; note: potency is the fitted concentration of half-maximal effect; nearly all actives have a fitted effect of over 55% in size
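Lipoxygenase turnover measured by absorbance at 573 and 405 nm after Fe-XO development. Human 12hLO 150 nM, arachidonate 40 uM, pH 7.0 Hepes buffer with detergent; 15 min compound preincubation, 30 min reaction.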
ALDH1A1 block: qHTS Assay for Inhibitors of Aldehyde Dehydrogenase 1 (ALDH1A1) | Aldehyde dehydrogenase 1A1 (Homo sapiens), P00352 | Purified ALDH1A1, NADH fluorescence, propionaldehyde substrate | Potency, µM (top dose mostly 75.3 µM), for inactives: top-dose activity, negative = inhibition, actives largely listed as inhibitors | actives 7.3% (n = 220,000) | AID 1030, 2008; active = well fitted inhibition curve with a large enough effect, not every such curve was filed as active; inconclusive = small, poorly fitted or top-dose-only effect, or another doubt; inactive = no such curve, though single readings can be large or run the other way;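 note: potency is the fitted concentration of half-maximal effect; plate controls were no enzyme wells and a reference inhibitor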
Target sequence (P00352 whole entry, looked up): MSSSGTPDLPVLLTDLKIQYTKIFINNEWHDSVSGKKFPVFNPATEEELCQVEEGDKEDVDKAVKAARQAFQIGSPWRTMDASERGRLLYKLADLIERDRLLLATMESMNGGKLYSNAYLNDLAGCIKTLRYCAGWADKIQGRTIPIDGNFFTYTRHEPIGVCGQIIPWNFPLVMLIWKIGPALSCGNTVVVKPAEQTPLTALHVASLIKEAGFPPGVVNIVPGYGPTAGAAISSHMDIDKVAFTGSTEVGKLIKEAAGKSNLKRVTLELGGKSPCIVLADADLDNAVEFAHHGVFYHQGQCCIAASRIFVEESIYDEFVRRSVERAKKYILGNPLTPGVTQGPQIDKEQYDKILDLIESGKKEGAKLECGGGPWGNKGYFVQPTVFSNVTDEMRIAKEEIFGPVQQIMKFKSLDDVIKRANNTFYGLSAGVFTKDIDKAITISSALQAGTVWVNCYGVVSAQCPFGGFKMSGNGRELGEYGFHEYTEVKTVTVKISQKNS
Numbers without * were called inactive; ? = inconclusive; / = not tested or not shown; [ ] = dose if it differs, or a comment. Unless noted, calls come from the whole dose curve; as a rule, active = well fitted curve in the direction sought with a large enough effect; inconclusive = small, poorly fitted or top-dose-only effect, or another doubt; inactive = no such curve, though single readings can be large; an effect the other way counts as inactive or inconclusive. Unless noted, % is set by controls: 0 for no effect and ±100 for the full control effect.

SMILES	IMPase cell inh	IMPase Li cell	PNC inhibitor	HPGD inh	12-hLO inh	ALDH1A1 block
CCOC(=O)c1sc(NC(=O)CSc2nnnn2-c2ccc(C)c(C)c2)nc1C	-2.2	-13.2%[38.3 µM]	17.7	-6.0%	-1.6%	-12.3%
CCOC(=O)c1c(-c2ccccc2)oc2cc(Br)c(OCc3ccccc3)cc12	-8.1	/	/	/	/	/
COc1ccc(C=C2C(=O)c3ccccc3C2=O)cc1O	/	63.9%	/	/	/	0.891µM*
CN(C)c1ccc(C(=S)N2CCN(C(=S)Nc3cccc4ccccc34)CC2)cc1	/	3.0%	/	/	/	15.8µM*
Fc1ccc(C(NCCc2ccc(Cl)cc2)c2nnc(-c3ccccc3Cl)o2)cc1 (centres undefined)	-4.3	/	/	/	/	/
CS(=O)(=O)Nc1cccc(-c2nc(N3CCNCC3)c3ccccc3n2)c1	/	2.9%	/	-16.4%	7.1%	-2.3%
Fc1ccccc1CN1CCCCCCC1	5.4	58.3%[38.3 µM]	?	-7.1%	-5.5%	14.1µM*
COC(=O)[C@@H](NC(=O)N1CCc2nc(COc3ccccc3)c3c(c2C1)CO[C@@H](C)C3)C(C)C	/	-2.9%	/	-6.1%	0.3%[11.4 µM]	5.3%[13.5 µM]
COC(=O)c1cccc(NC(=O)NC23CC4CC(CC(C4)C2)C3)c1	11.6	55.4%[38.3 µM]	?	?	-3.5%	31.6µM*
CN(C)CCN(C(=O)c1ccc2c(c1)OCCO2)c1nc2ccc(Cl)cc2s1	/	3.6%	/	/	/	-8.6%
COc1c(Cl)cc(-c2noc(C)c2C(=O)NCc2ccc3c(c2)OCO3)cc1Cl	/	3.1%	10.1	-6.2%	-1.1%	0.708µM*
O=C(c1cc(-c2cccc(O)c2)on1)N1CCCCC1	8.9	19.2%[38.3 µM]	?	4.47µM*	-1.2%	?
CN(C)c1ccc(C(c2nnnn2C(C)(C)C)N2CCN(C(=O)c3ccco3)CC2)cc1 (centres undefined)	5.1	/	38.2	/	-2.0%	?
COc1ccc(CCN2CC34C=CC(O3)C(C(=O)NCc3ccccc3)C4C2=O)cc1OC (centres undefined)	1.3	-5.9%[38.3 µM]	5.1	10µM*	-1.8%	-5.6%
CCOc1cc(CN2CCCCC2)ccc1OC	6.6	36.6%[38.3 µM]	-27.8	0.1%	1.8%	0.1%
CCSc1nc2c(c(=O)[nH]1)C(c1ccc(C)cc1)C1=C(CCCC1=O)N2 (centres undefined)	/	2.3%	/	/	/	3.7%
CN(CCC1CCCCO1)C(=O)CCc1nnc(C2CCCCC2)o1 (centres undefined)	/	-1.8%	/	/	/	-6.4%
CCOC(=O)C1(C(=O)OCC)CC1c1ccccc1 (centres undefined)	9.4[1.84 µM]	19.3%[38.3 µM]	?	0.5%	1.0%	9.0%
COC(C(=O)Nc1cccc([N+](=O)[O-])c1)c1ccccc1 (centres undefined)	/	2.1%	/	/	/	20µM*
CCOC(=O)C1=C(c2cccc(F)c2)NC(=S)NC1C (centres undefined)	0.5	16.4%[38.3 µM]	-13.2	-2.5%	-7.5%	1.58µM*
CCOc1cccc(-c2nnc3sc(-c4ccco4)nn23)c1	-11.5	0.9%[38.3 µM]	?	-21.7%	-4.2%	?
COc1ccc(CN(C(=O)c2ccco2)c2ccccc2)cc1	-1.3	-0.6%	1.1	-20.8%	-3.0%	-3.6%
COc1ccc2c(c1)-c1nc(/N=C/c3cccc(OC)c3O)sc1CC2	/	-1.2%	-22.5	-17.4%	-25.8%	11.2µM*
CC(C)(C)NC(=O)CSc1nnc(NC(=O)c2ccccc2Cl)s1	/	0.4%	/	/	/	-5.3%
O=c1c2ccccc2ncn1-c1ccc(Cl)cc1	/	/	/	/	/	5.3%
SMILES	IMPase cell inh	IMPase Li cell	PNC inhibitor	HPGD inh	12-hLO inh	ALDH1A1 block
Cc1c(C(=O)N/N=C/c2ccc(N(C)C)cc2)[nH]c2ccc(Cl)cc12	/	-5.2%	-113.0*	-18.1%	-1.2%	?
O=C(CN(Cc1ccc(F)cc1)C(=O)CCC(=O)Nc1ccccn1)NCc1ccco1	4.9	-7.4%[38.3 µM]	31.1	-13.1%	3.1%	7.9%
CCOc1ccc(Br)cc1S(=O)(=O)Nc1cccc(S(=O)(=O)N(C)C)c1	/	9.8%	-26.2	-6.7%	0.4%	20µM*
COc1cccc(-c2nc(NC3CCNCC3)c3ccccc3n2)c1	/	32.4%	/	/	/	31.6µM*
COc1ccc(-n2nc(C(=O)NCC(=O)N3CCN(c4ccccn4)CC3)c3ccccc3c2=O)cc1	3.1	5.2%[38.3 µM]	-4.7	?	-8.6%	28.2µM*
O=C(NCCc1ccccc1)C1CCC(CNS(=O)(=O)c2cccs2)CC1 (centres undefined)	/	-2.7%	/	/	/	3.98µM*
Cc1ccc(-n2nnnc2SCC(=O)c2cc(C)n(-c3cc(C)on3)c2C)c(C)c1	5.5	0.3%[38.3 µM]	?	-18.5%	-26.9%	2.24µM*
COc1ccc(C(=O)NC(=S)NNC(=O)COc2ccccc2)cc1	/	-4.6%	/	/	/	17.8µM*
CC1CCCCN1S(=O)(=O)c1ccc(N(C(=O)c2cnccn2)C(C(=O)NC2CCCCC2)c2cccs2)cc1 (centres undefined)	-7.2	11.4%	-25.5	-8.2%	0.2%	8.91µM*
O=C(NCc1cccs1)C1CCN(c2ccc(S(=O)(=O)N3CCOCC3)cc2Cl)CC1	6.9	13.0%[38.3 µM]	-124.1*	-20.6%	-5.6%	-0.1%
COc1ccc(-n2nnnc2SCC(=O)c2ccc(O)c(O)c2)cc1	7.0	16.3%[38.3 µM]	30.2	25.1µM*	?	-14.4%
CCOC(=O)c1nnn(-c2nonc2N)c1C	4.1	37.4%[38.3 µM]	-15.9	-9.6%	-3.4%	-15.5%
CC1(C)CC2C1CCC1(C)OC2(C)CCC1O (centres undefined)	/	-0.7%	/	-3.5%	11.6%	-1.8%
C#CCCCO/N=C1/C[C@@H](O)[C@@H](O)[C@@H]2[C@@H]3C(=O)N(C(C)(C)C)C(=O)[C@H]3CC[C@H]12	/	/	/	/	/	5.6%[13.5 µM]
CC(C)CNC(=O)O	/	-6.5%	/	-14.0%	2.9%[11.4 µM]	-9.5%[13.5 µM]
